Experimental data from the supplement of paper PMC4723716.
± gives the uncertainty stated by the source. In all, about 9,900 compounds were measured (“viability index relative to DMSO control”: median about 1, lowest 2% from about 0.85 on). Shown is part of a subset that was picked to be rich in the lowest values.

Each compound was assayed on Plasmodium falciparum NF54 stage V gametocytes (assay: viability index relative to DMSO control (fraction); higher = less gametocyte killing). Conditions: 2.5 µM, library set: Broad Institute DOS, incubation time: 72 h.
Method: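 Broad DOS informer set and blood-stage-active DOS compounds screened in duplicate at 2.5 µM against P. falciparum NF54 stage V gametocytes with the serum-free one-step SaLSSA (1536-well): 72 h at 37 °C under low oxygen, then saponin lysis and MitoTracker Red CMXRos staining, with high-content imaging. Viability index = viable-object count divided by the plate mean of DMSO wells (0 = killed, about 1 = inactive).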

Q: How did the viability index turn out when `O=C(Cc1ccncc1)N1CCCCN2[C@@H](CO)[C@H](c3ccc(C#Cc4ccccc4F)cc3)[C@@H]2C1` was run?
A: The viability index was 0.84 ± 0.22.

Q: Which viability index does the source give for `O=C(Cc1ccncc1)N1CCCCN2[C@H](CO)[C@@H](c3ccc(C#Cc4ccccc4F)cc3)[C@@H]2C1` here?
A: The viability index was 0.9619 ± 0.0014.

Q: With `O=C1CNC[C@@H]2[C@H](c3ccc(Br)cc3)[C@H](CO)N12` as the compound, how does the viability index read?
A: The viability index was 0.992 ± 0.074.

Q: With `O=C(Cc1ccncc1)N1CCCCN2[C@@H](CO)[C@@H](c3ccc(C#Cc4ccccc4F)cc3)[C@@H]2C1` as the compound, how does the viability index read?
A: The viability index was 0.964 ± 0.047.

Q: With `O=C1CNC[C@H]2[C@H](c3ccc(Br)cc3)[C@H](CO)N12` as the compound, how does the viability index read?
A: The viability index was 1.05 ± 0.023.

Q: How did the viability index turn out when `C[C@@H]1CN([C@@H](C)CO)C(=O)CCCn2cc(nn2)CO[C@@H]1CN(C)C(=O)Oc1ccc2ccccc2c1` was run?
A: Its viability index is 1.05 ± 0.019.

Q: For `O=C(O)C[C@@H]1CC[C@H]2NC[C@@H](O)COC[C@@H]2O1`, which viability index is on record?
A: The viability index was 1.13 ± 0.034.

Q: How did the viability index turn out when `O=C1CNC[C@H]2[C@@H](c3ccc(Br)cc3)[C@H](CO)N12` was run?
A: The viability index was 0.837 ± 0.14.

Q: With `C/C=C/c1ccc([C@@H]2[C@@H]3CN(C(=O)C4CCOCC4)C[C@H]2N3)cc1` as the compound, how does the viability index read?
A: The viability index was 1.06 ± 0.011.

Q: For `COc1cccc(-c2ccc([C@H]3[C@@H](CO)N4CCCCN(C(=O)Cc5ccncc5)C[C@H]34)cc2)c1`, which viability index is on record?
A: Its viability index is 1.06 ± 0.046.
